Assay results as given in PubChem BioAssay (EPA / NIEHS).
Several values for one entry are separate records, joined by “and”; a condition that tells them apart may be missing. Identical values can stand only once. Activity calls are given as the source filed them. The calls were made as follows: active = hit-call score of the fitted dose curve at least 0.9, where 1 is the maximum; inactive = score below 0.9.

Read-out: Macrophage colony-stimulating factor (MCSF), CSF1 (gene 1435)
Assay: BSK_LPS_MCSF: BioMAP Diversity Plus: LPS Assay for Macrophage colony-stimulating factor (MCSF) Biomarker Activity (AID 2283083)
Details: primary human HUVEC with PBMC; actives raise or lower the signal
Protocol: BSK_LPS is a cell-based, multiplexed-readout assay that uses umbilical vein endothelium and peripheral blood mononuclear cells, a human vascular primary cell co-culture, with measurements taken at 24 hours after chemical dosing in a 96-well plate.BSK_LPS_MCSF is an assay component measured in the BSK_LPS assay. It measures M-CSF antibody related to regulation of gene expression using ELISA technology.Data from the assay component BSK_LPS_MCSF was analyzed into 1 assay endpoint. This assay endpoint, BSK_LPS_MCSF, was analyzed with bidirectional fitting relative to DMSO as the negative control and baseline of activity. Using a type of binding reporter, gain or loss-of-signal activity can be used to understand changes in the signaling as they relate to the gene CSF1. Furthermore, this assay endpoint can be referred to as a primary readout, because this assay has produced multiple assay endpoints where this one serves a signaling function. To generalize the intended target to other relatable targets, this assay endpoint is annotated to the cytokine intended target family, where the subfamily is colony stimulating factor.
The levels of cell surface (or secreted, indicated by the prefix "s") biomarker endpoints were measured by ELISA. Overt cytotoxicity to cells in confluent adherent cultures (all systems other than the BT system) was assessed by measuring total protein levels using sulforhodamine B (SRB) staining in parallel cultures at the time of biomarker measurements, indicated as SRB endpoints. For proliferation assays for adherent cell types, individual cell types are cultured at sub-confluence and relative cell numbers quantified by SRB staining at time points optimized for each system (48 h: 3C and CASM3C systems; 72 h: BT and HDF3CGF systems; 96 h: SAg system). SRB was performed by staining cells with 0.1% SRB after fixation with 10% TCA and reading wells at 560 nm.Viability and proliferation of PBMC (T cells) was quantified by Alamar Blue reduction for the SAg and BT systems. For PBMC viability (referred to as PBMC Cytotoxicity within the assay endpoint names), cells were plated (75,000/well in a 96-well plate) and then chemical samples added for 1 h before addition of activators, SEB and TSST-1 (20 ng/mL final concentration each). Cells were incubated for 90 h. Then, Alamar Blue (20 uL/well) (Invitrogen, Cat DAL1100) was added for 6 h, and the plates were read with a fluorescence microplate reader at 546/580 nm (excitation/emission). For PBMC proliferation, cells were plated and activated as above but incubated for only 16 h prior to addition of Alamar Blue. Plates were read after 6 h.

Row | SMILES | outcome | AC50
1 | O=S(=O)(c1ccccc1)c1ccccc1 | inactive | –
2 | CC1(C)[C@H](C(=O)O[C@H](C#N)c2cccc(Oc3ccccc3)c2)[C@@H]1C=C(Br)Br | inactive | –
3 | O=C1C(Cl)=C(Cl)C(=O)C(Cl)=C1Cl | – | 25.2 µM (active)
4 | Oc1cc(Cl)ccc1Cl | inactive | –
5 | CC(C)CCCCCCCOP(=O)(Oc1ccccc1)Oc1ccccc1 | – | 15.3 µM (active)
6 | O=[N+]([O-])O | inactive | –
7 | O=c1[nH]c(Cl)c(Cl)cc1Cl | inactive | –
8 | Oc1ccc(C2(c3ccc(O)cc3)c3ccccc3-c3ccccc32)cc1 | – | 33.9 µM (active) and 33.6 µM (active)
9 | CC(C)(C)C(O)C(Oc1ccc(-c2ccccc2)cc1)n1cncn1 (stereo not drawn) | inactive | –
10 | c1ccc(Nc2ccc3ccccc3c2)cc1 | inactive | –
11 | [Cd+2].[Cl-].[Cl-] | – | 19.5 µM (active) and 31.2 µM (active)
12 | Clc1ccc(-c2ccccc2)cc1 | inactive | –
13 | COC(C)(C)CCC[C@H](C)C/C=C/C(C)=C/C(=O)OC(C)C | – | 20.5 µM (active)
14 | O=P1(NCCCl)OCCCN1CCCl (stereo not drawn) | inactive | –
15 | COc1ccc(CO)cc1 | inactive | –
16 | C=CC(=O)OCC(CC)CCCC (stereo not drawn) | inactive | –
17 | CCc1cc(C)cc(CC)c1-c1c(OC(=O)C(C)(C)C)n2n(c1=O)CCOCC2 | inactive | –
18 | CC(C)(C)C(=O)CCl | – | 30.4 µM (active)
19 | N#CCCCCC#N | inactive | –

Row | SMILES | outcome | AC50
20 | O=C(CCl)c1ccccc1 | – | 4.37 µM (active)
21 | CCC(C)c1cc([N+](=O)[O-])cc([N+](=O)[O-])c1OC(=O)C=C(C)C (stereo not drawn) | – | 13 µM (active)
22 | C=CCN(CC=C)C(=O)C(Cl)Cl | inactive | –
23 | O=C(O)CCCc1ccc(N(CCCl)CCCl)cc1 | – | 17.7 µM (active) and 20 µM (active)
24 | Cc1ccc(OP(=O)(Oc2ccc(C)cc2)Oc2ccc(C)cc2)cc1 (tested in a mixture with another compound) | – | 16.1 µM (active)
25 | COCC(=O)N(c1c(C)cccc1C)N1CCOC1=O | inactive | –
26 | CCCC[N+](CCCC)(CCCC)CCCC | inactive | –
27 | CNC(=O)Oc1cc(C)c(SC)c(C)c1 | inactive | –
28 | CCCCCCCCCCCC#N | – | 38 µM (active)
29 | O=[N+]([O-])C=Cc1ccccc1 | – | 10.8 µM (active)
30 | CCCOC(=O)c1ccccc1C(=O)OCCC | – | 7.39 µM (active)
31 | CC(C)COP(=O)(OCC(C)C)OCC(C)C | inactive | –
32 | O=C1C=CC(=O)C=C1 | – | 20 µM (active) and 28.7 µM (active)
33 | Nc1ccc(-c2ccc(N)c(N)c2)cc1N | inactive | –
34 | CC(=O)/C=C/c1ccccc1 | – | 16.9 µM (active)
35 | O=[N+]([O-])c1ccc(Cl)cc1 | inactive | –
36 | CC(C)CCCCCCCOC(=O)c1ccccc1C(=O)OCCCCCCCC(C)C | inactive | –
37 | O=c1c2ccccc2c(=O)c2c1cc(Cl)c1[nH]c3c([nH]c12)c(Cl)cc1c(=O)c2ccccc2c(=O)c13 | inactive | –
38 | CC(C)(c1cc(Cl)c(O)c(Cl)c1)c1cc(Cl)c(O)c(Cl)c1 | – | 17.2 µM (active)
